“And” between values parts separate entries of the source, which are not always exact repeats. Identical values can stand only once. The list shows a part of the results. A number with no mark means an inactive call. The source made the active and inactive calls. Calls follow the shape of the dose curve; as a rule, active = well fitted inhibition curve with a large enough effect; inactive = no such curve, though single readings can be large or run the other way.

For 15 molecules, max response, negative = inhibition and Potency results are on record in PubChem BioAssay AID2161 (National Center for Advancing Translational Sciences (NCATS), 2009).
Also: nearly all actives have a fitted effect of over 35% in size.
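For max response, negative = inhibition in this document: 0% = no-compound wells and -100% = no-enzyme wells.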
Potency is read from the fitted curve at half-maximal effect.

Sequence of Papain (Carica papaya) (P00784 whole entry, looked up): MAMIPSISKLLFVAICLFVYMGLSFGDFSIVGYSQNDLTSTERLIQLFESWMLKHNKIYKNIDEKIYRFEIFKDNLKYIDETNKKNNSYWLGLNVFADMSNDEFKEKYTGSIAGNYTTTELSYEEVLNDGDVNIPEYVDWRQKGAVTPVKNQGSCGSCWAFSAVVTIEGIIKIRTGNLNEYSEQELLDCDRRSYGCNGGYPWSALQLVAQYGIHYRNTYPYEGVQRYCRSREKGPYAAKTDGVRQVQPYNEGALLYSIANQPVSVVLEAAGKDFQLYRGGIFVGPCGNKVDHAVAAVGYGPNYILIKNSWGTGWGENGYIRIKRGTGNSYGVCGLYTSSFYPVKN

This test deals with Papain (Carica papaya) (UniProt P00784). Put plainly: qHTS Assay for Inhibitors of Papain: Counterscreen for Cruzain Assay. To be noted: purified papain, Z-FR-AMC fluorescence cleavage; max response, negative = inhibition: stronger effect = lower value. The text has this:
Assay Provider: Shoichet, Brian; University of California, San Fancisco Screening Center PI: Austin, C.P. Screening Center: NIH Chemical Genomics Center [NCGC] The following papain assay is a counterscreen for a related protein cruzain (AID: 1478). Cruzain is a cysteine protease from the tropical parasite Trypanosoma cruzi. Activity against papain was used to help prioritize chemical series active against cruzain. Papain is a closely related cysteine protease known to utilize the same Z-FR-AMC fluorogenic substrate as cruzain. The fluorogenic assay used for cruzain was utilized here as well, with the exception of the reducing agent, which was 5 mM cystein here instead of DTT. Fluorogenic coumarin-based Z-FR-AMC substrate was used; proteolytic cleavage releases AMC, whose fluorescence is measured at 360 nm excitation and 450 nm emission. Purified papain was supplied by the labs of Profs. James McKerrow and Brian Shoichet, UC San Francisco. This assay had 0.01% Triton X-100 concentration.
Buffer: 100 mM Sodium Acetate, pH 5.5, 5 mM DTT, Triton X-100 concentration: 0.01%. Reagents/Controls: Buffer in columns 3 and 4 as negative control (no enzyme). Substrate solution: 2 uM final concentration of Z-FR-AMC (catalog number I-1160, Bachem) dispensed throughout the plate. Enzyme: 12 nM Papain final concentration. Assay Steps: Three uL of enzyme or buffer were dispensed to 1536-well Greiner black solid bottom plates. Compounds and controls (23 nL) were transferred via Kalypsys PinTool. The plates were incubated for 15 min at room temperature, and then 1 uL of substrate solution was added to start the reaction. The plates were immediately transferred to and read 4 times every 30 seconds for 2 min on ViewLux High-throughput CCD imager (Perkin-Elmer) using 360 nm excitation and 450 nm emission fluorescence protocol. The fluorescence intensity difference between the third and the first time points (time lapse of 60 seconds) was used to compute reaction progress. Data was normalized to neutral (no compound) and negative (no enzyme) controls.
A general note: In qHTS, concentration-response curves come from the screen itself.
With `c1ccc2cc3c(NCCN4CCOCC4)ccnc3cc2c1`, the max response, negative = inhibition was -50.2%.
Regarding `Cc1ccc(-c2c3c(=O)n(C)c(=O)n(C)c3cn2-n2cnnc2)cc1`, the Potency is 28.2 µM (active).
For the molecule `O=C(OCN1C(=O)c2ccccc2C1=O)/C(=C\c1ccco1)NC(=O)c1ccccc1`, the max response, negative = inhibition is -35.6%.
Still for that read-out and setting: the same measure for `Cn1c(C(=O)NCCN2CCc3ccccc3C2)cc2c(=O)[nH]c3ccccc3c21`: -20.9%.
As to `CCN(CC)c1nc(C#N)nc(OC)n1`, the Potency is 5.01 µM (active).
For `N#Cc1nc(Nc2cc(F)cc(Cl)c2)nc(NC2CCCC2)n1`, the Potency is 1.12 µM (active).
Same read-out and setting: the same measure for `N#Cc1nc(Nc2cccc(Cl)c2)nc(NC2CCCC2)n1`: 0.891 µM (active); for `N#Cc1nc(N)nc(N(c2ccccc2)c2ccccc2)n1`: 8.91 µM (active) and 11.2 µM (active).
Regarding `CCCCNC(=O)Cn1c(SCc2cccc(Cl)c2)nc2ccncc21`, the max response, negative = inhibition was -12%.
Turning to `CC(C)C[C@H](NC(=O)[C@@H]1O[C@H]1C(=O)O)C(=O)NCCCCN=C(N)N`, the Potency is 0.01 µM (active).
On to `C=CCNC(=O)c1ccc2nc(-c3ccco3)c(-c3ccco3)nc2c1`, for which the max response, negative = inhibition was -64.7%.
For the molecule `C=CC(=O)c1ccc2ccccc2c1`, the Potency was 12.6 µM (active).
Consider `O=C1OC(/C=C/c2ccccc2)=NC/1=C/c1ccco1`, for which the max response, negative = inhibition was -2.34%.
Same read-out and setting: as for `Cc1ccc(SCCC(=O)OCC(=O)Nc2ncc(Cl)cc2Cl)cc1`, the figure is -6.29%.
Still for that read-out and setting: the same measure for `CCc1ccc(OCCCn2c(CCCNC(=O)C3CCCCC3)nc3ccccc32)cc1`: -1.28%.
